Here are results for 13 molecules from PubChem BioAssay (Tox21).

Where “and” joins values, the source holds several entries; their conditions need not be identical. Equal entries are not always repeated. Results filed as inconclusive are left out. Some compounds were tested as several samples or in several runs, with calls that do not always agree. Calls of active or inactive are those of the source. Unless noted, the call rests on the fitted dose curve; in most records, active means well fitted curve in the direction sought with a large enough effect in the repeat runs; inconclusive means weak or mixed curves; inactive means no such curve, though single readings can be large; an effect the other way counts as inactive or inconclusive.

Assay [1] in a line: qHTS assay to identify small molecule antagonists of the vitamin D receptor (VDR) signaling pathway - cell viability counter screen (AID 743225). Further: nearly all actives have a fitted effect of over 50% in size. The method in brief:
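Parallel cytotoxicity test: VDR-UAS-bla HEK 293T, 3 nM (final) 1-alpha,25-dihydroxyvitamin D3 with test compound, 16 h, 37C. Endpoint is CellTiter-Glo luminescence in the same wells.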

Assay [2] in a line: qHTS assay to identify small molecule agonists of the NFkB signaling pathway (AID 1159509; active means well fitted curve in the direction sought with a large enough effect in the signal ratio in the repeat runs, not every such curve was filed as active; the % refers to the signal ratio; further: series mostly up to about 61 µM). The method in brief: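 Readout: FRET fluorescence, 405 nm excitation, 460/530 nm emission; beta-lactamase expression disrupts FRET. Cells: ME-180 stably carrying NF-kB-driven bla reporter. Compound exposure 5 hr, 37 C, 5% CO2.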
Assay [3] can be described thus: qHTS assay to identify small molecule agonists of the NFkB signaling pathway - cell viability counter screen (AID 1159515; calls by dose curve; further: series mostly up to about 61 µM; nearly all actives have a fitted effect of over 55% in size). In short, it runs like this:
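Parallel cytotoxicity counter screen in ME-180 cells carrying an NFkB-response-element beta-lactamase reporter, 2,000 cells/well. Compound exposure lasted 5 hr at 37 C, 5% CO2. Cell viability was quantified by CellTiter-Glo luminescence.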

The nature of assay [4]: qHTS assay to identify small molecule agonists of the endoplasmic reticulum stress response signaling pathway (AID 1159516; active means well fitted activation curve with a large enough effect in the signal ratio in the repeat runs, not every such curve was filed as active; the % refers to the signal ratio). The method in brief:
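Using a HeLa line with an ESRE-driven beta-lactamase gene, agonist activity was measured by FRET substrate fluorescence (460 and 530 nm emission) after cells were treated with compounds for 5 hr at 37 C and 5% CO2.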

The nature of assay [5]: qHTS assay to identify small molecule agonists of the endoplasmic reticulum stress response signaling pathway - cell viability counter screen (AID 1159517; calls by dose curve;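 further: HeLa cells carrying an ER stress response element beta-lactamase reporter; series mostly up to about 61 µM; nearly all actives have a fitted effect of over 50% in size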). In short, it runs like this:
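Steps: seed 1,500 ESRE-bla HeLa cells per well; incubate overnight at 37 C, 5% CO2; add compounds in DMSO for 5 hr; run FRET substrate 2 hr RT; add CellTiter-Glo, wait 30 min, read luminescence.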

Assay [6] can be described thus: qHTS assay to identify small molecule antagonists of the retinoid-related orphan receptor gamma (ROR-gamma) signaling pathway - cell viability counter screen (AID 1159520). Further: nearly all actives have a fitted effect of over 50% in size. The method in brief:
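Tet-on ROR gamma CHO cells were given compounds for 2 hr, then doxycycline hyclate at 1 uM final, and incubated 16 hr at 37 C. Viability was measured as ATP content by CellTiter-Glo luminescence.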

Assay [7] addresses Nuclear receptor ROR-gamma (Homo sapiens) (UniProt P51449). The assay can be described thus: qHTS assay to identify small molecule antagonists of the retinoid-related orphan receptor gamma (ROR-gamma) signaling pathway (AID 1159521;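 further: CHO cells with doxycycline inducible ROR-gamma driving an RORE luciferase reporter; top concentration of the series differs between compounds; nearly all actives have a fitted effect of over 50% in size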). The method in brief:
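Decreased RORE-driven luciferase luminescence indicates antagonism. Tet-on RORγ CHO cells received compound, then 1 uM final doxycycline 2 h later; signal read after 16 h incubation.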

Assay [8] in a line: qHTS assay to identify small molecule agonists of the AP-1 signaling pathway - cell viability counter screen (AID 1159525; calls by dose curve; further: nearly all actives have a fitted effect of over 55% in size). In short, it runs like this:
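Same-well cytotoxicity counter screen of the Tox21 10K library in ME-180 cells. The readout is ATP-dependent luminescence after 5 h compound treatment. Data are normalised to DMSO and tetra n-octyl ammonium bromide controls.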

A short description of assay [9]: qHTS assay to identify small molecule agonists of the AP-1 signaling pathway (AID 1159526; calls by dose curve).
The target in assay [10] is Retinoic acid receptor RXR-alpha (Homo sapiens) (UniProt P19793). Kind of assay: qHTS assay to identify small molecule agonists of the RXR signaling pathway (AID 1159527; calls by dose curve; further: nearly all actives have a fitted effect of over 35% in size; further: potency means the concentration at half of the fitted maximal effect). In short, it runs like this: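 16 hr incubation of compound-treated RXR-alpha-UAS-bla HEK 293T cells (2% charcoal-stripped FBS, 37 C) preceded a 2 hr room-temperature LiveBLAzer FRET substrate step and blue/green fluorescence measurement.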
Retinoic acid receptor RXR-alpha (Homo sapiens), sequence (P19793 whole entry, looked up): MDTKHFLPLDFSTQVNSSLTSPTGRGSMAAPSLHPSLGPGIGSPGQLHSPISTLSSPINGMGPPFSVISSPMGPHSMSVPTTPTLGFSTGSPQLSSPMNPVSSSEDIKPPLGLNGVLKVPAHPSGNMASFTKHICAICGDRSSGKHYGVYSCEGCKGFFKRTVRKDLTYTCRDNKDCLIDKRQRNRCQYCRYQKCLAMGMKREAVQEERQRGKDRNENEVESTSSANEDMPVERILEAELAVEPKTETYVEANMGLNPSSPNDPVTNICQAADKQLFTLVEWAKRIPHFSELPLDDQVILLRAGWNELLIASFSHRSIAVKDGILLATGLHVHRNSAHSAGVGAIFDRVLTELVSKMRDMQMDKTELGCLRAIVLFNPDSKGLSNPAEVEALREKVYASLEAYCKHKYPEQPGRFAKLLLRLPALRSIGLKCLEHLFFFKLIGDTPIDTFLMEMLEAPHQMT

Assay [11] in a line: qHTS assay to identify small molecule agonists of the RXR signaling pathway - cell viability counter screen (AID 1159529). The method in brief:
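In this parallel viability measure, GeneBLAzer RXR-alpha HEK 293T cells (2% charcoal-stripped FBS) were given a 5 hr preincubation, treated with compounds 16 hr at 37 C, and read by CellTiter-Glo luminescence.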

Assay [12] in a line: qHTS assay to identify small molecule antagonists of the retinoid acid receptor (RAR) signaling pathway - cell viability counter screen (AID 1159551). Further: nearly all actives have a fitted effect of over 35% in size. In short, it runs like this:
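ATP-based viability, C3RL4 cells, 6 h at 37 C with 1 uM final retinol co-added after compound; luminescence read 30 min post CellTiter-Glo, RT.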

The nature of assay [13]: qHTS assay to identify small molecule agonists of the retinoic acid receptor (RAR) signaling pathway (AID 1159553). In short, it runs like this:
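Quantitative high-throughput format: the Tox21 10K library was tested on C3RL4 RARE-luciferase cells for 6 hr at 37 C and 5% CO2, with luminescence measured after a 30 min room-temperature reagent step.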

Assay [14] is described as follows: qHTS assay to identify small molecule antagonists of the estrogen related receptor (ERR) signaling pathway - cell viability counter screen (AID 1224818).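 Further: series mostly up to about 46 µM; viability measured after 17.5 h of compound exposure.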 The method in brief: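 Quantitative high-throughput viability counter screen in ERR cells. Compounds (DMSO) incubated 17.5 h at 37 C; read-out was CellTiter-Fluor fluorescence.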
The nature of assay [15]: qHTS assay to identify small molecule antagonists of the estrogen related receptor signaling pathway with the pleiotropic PPARgamma coactivator (PGC) cell viability counter screen (AID 1224822; further: series mostly up to about 46 µM). The method in brief:
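Cytotoxicity in the PGC/ERR cell line is assessed with CellTiter-Fluor, read as fluorescence intensity 30 min after reagent addition, following 17.5 h compound treatment at 37 C.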

A short description of assay [16]: qHTS assay to identify small molecule agonists of the vitamin D receptor (VDR) signaling pathway - cell viability counter screen (AID 743224). The method in brief:
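Compounds were pin-transferred onto VDR-bla cells plated 4 h earlier; following 16 h incubation at 37C, cell viability was quantified by CellTiter-Glo luminescence after 30 min at room temperature.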

Assay [17] is described as follows: qHTS assay to identify small molecule antagonists of the retinoic acid receptor (RAR) signaling pathway (AID 1159552; further: nearly all actives have a fitted effect of over 50% in size). The method in brief: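 C3RL4 RARE-luc cells, overnight plating; retinol 1 uM final added right after compound; 6 hr 37 C; luciferase read at 30 min RT.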
Assay [18] in a line: qHTS assay to identify small molecule antagonists of the estrogen related receptor (ERR) signaling pathway (AID 1224819). In short, it runs like this: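 ERR reporter cell line (NTP) plated at 2,000 cells/well, settled 6 h at 37C/5% CO2, then exposed to LOPAC compounds for 18 h at 37C. One-Glo luciferase luminescence read after 30 min at room temperature.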
Assay [19] is described as follows: qHTS assay to identify small molecule agonists of the estrogen related receptor (ERR) signaling pathway (AID 1224820). In short, it runs like this: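 Luminescence readout (One-Glo, 30 min RT) from NTP-supplied ERR cell line exposed to compounds for 18 h at 37 C. Cells seeded 2,000 per well and pre-incubated 6 h before pin-tool compound transfer.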
Assay [20] has as its system estrogen-related receptor alpha (ERRalpha) with PGC-1alpha coactivator, human. The assay can be described thus: qHTS assay to identify small molecule antagonists of the estrogen related receptor signaling pathway with the pleiotropic PPARgamma coactivator (PGC) (AID 1224821; calls by dose curve). In short, it runs like this: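 PGC/ERR reporter cells; 6 h pre-incubation 37 C/5% CO2; pin-tool compound in DMSO, 18 h 37 C; One-Glo added, 30 min RT; luminescence read. qHTS antagonist mode.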

Consider `OC(CCN1CCCCC1)(c1ccccc1)C1CC2C=CC1C2` (configuration not stated), for which the Potency result in assay [1], in assay [7], in [8], in [10], in [11] and in assay [13] was “inactive” in each case. For the same molecule, the call in assay [2], in [3], in assay [4], in [5], in [6] and in assay [9] was inactive. Moreover, the outcome in assay [12], in [14] and in [15] was inactive.
As for `C1OCOCO1`, the Potency result in [16], in [1], in assay [7], in assay [8], in assay [10] and in assay [11] was “inactive” in each case. Also, the Potency entry in assay [17] and in assay [13] was “inactive” each time. Also, the call in assay [2], in [3], in [4], in assay [5], in [6] and in assay [9] was inactive. Further, the molecule was called inactive in [12].
As for `CC(=O)OC/C=C(\C)CC/C=C(\C)CCC=C(C)C`, the Potency result in [16], in assay [1], in assay [7], in assay [8], in assay [10] and in [11] was “inactive” in each case. In addition, in assay [17], the Potency result was “inactive”. In addition, the call in assay [2], in assay [3], in [4], in assay [5], in assay [6] and in assay [9] was inactive. Also, the outcome in assay [12] was inactive.
Take `CCC(=O)OC(C)c1ccccc1` (configuration not stated): the Potency result in assay [16], in [1], in [7], in [8], in [10] and in assay [11] was “inactive” in each case. For the same molecule, the Potency entry in assay [17] and in assay [13] was “inactive” throughout. In addition, the molecule was classed as inactive in [2], in assay [3], in assay [4], in [5], in assay [6] and in assay [9]. Moreover, the call in assay [12] was inactive.
Turning to `CC(C)CCCC(C)N` (configuration not stated), the Potency entry in assay [1], in assay [7], in assay [8], in [10], in [11] and in assay [17] was “inactive” throughout. Besides, the Potency result in assay [13] is “inactive”. In addition, the molecule was classed as inactive in assay [2], in assay [3], in assay [4], in assay [5], in assay [6] and in assay [9]. Further, in assay [12], the result was inactive.
For the molecule `CO/N=C(/C(=O)N[C@@H]1C(=O)N2C(C(=O)OCOC(=O)C(C)(C)C)=C(C)CS[C@H]12)c1csc(N)n1`, the Potency entry in assay [1], in assay [7], in [8], in assay [10], in assay [11] and in assay [17] was “inactive” each time. Further, the Potency result in assay [13] is “inactive”. The molecule was classed as inactive in assay [2], in assay [3], in [4], in assay [5], in [6] and in assay [9]. In addition, the molecule was classed as inactive in assay [12].
Regarding `Nc1cc(=O)[nH]c(N)n1`, the Potency entry in [16], in [1], in [7], in [8], in [10] and in [11] was “inactive” in each case. In addition, in assay [13], the Potency result is “inactive”. In addition, the result in [2], in [3], in assay [4], in assay [5], in [6] and in assay [9] was inactive. Also, the call in assay [12], in assay [14] and in [15] was inactive.
With `C=C(C)CS(=O)(=O)O`, the Potency result in assay [1], in [7], in assay [8], in assay [10], in assay [11] and in assay [17] was “inactive” throughout. Further, the Potency result in [13] is “inactive”. Also, the molecule was classed as inactive in assay [2], in assay [3], in assay [4], in assay [5], in assay [6] and in assay [9]. Besides, the call in assay [12] was inactive.
`NCCc1cnc[nH]1`: the Potency entry in assay [16], in assay [1], in assay [7], in assay [8], in [10] and in assay [11] was “inactive” throughout. Moreover, in assay [13], the Potency result is “inactive”. In addition, the outcome in assay [2], in assay [3], in assay [4], in assay [5], in assay [6] and in assay [9] was inactive. Further, the molecule was called inactive in assay [12], in [14] and in [15].
`CC/C=C\CC/C=C/C(OCC)OCC`: the Potency result in assay [16], in assay [1], in [7], in [8], in assay [10] and in assay [11] was “inactive” each time. The Potency entry in [13] was “inactive”. The call in assay [2], in assay [3], in assay [4], in assay [5], in assay [6] and in assay [9] was inactive. In addition, the outcome in [12] was inactive.
On to `COC(=O)c1c(Cl)c(Cl)c(C(=O)OC)c(Cl)c1Cl`, for which the Potency result in [16], in assay [1], in assay [7], in [8] and in assay [11] was “inactive” throughout. Besides, the molecule was classed as inactive in assay [2], in [3], in assay [4], in assay [5], in assay [6] and in assay [12]. The result in assay [14], in assay [18], in assay [19], in [20] and in assay [15] was inactive. Further, in assay [10], the Potency entry was “inactive and 5.49 µM (active)”.
Turning to `CC(C)=CCCC(C)CC(=O)O` (configuration not stated), the Potency entry in assay [16], in [1], in assay [7], in assay [8], in assay [10] and in assay [11] was “inactive” throughout. Also, the Potency result in assay [13] is “inactive”. Also, the molecule was called inactive in [2], in assay [3], in assay [4], in assay [5], in assay [6] and in assay [9]. Besides, the result in [12] was inactive.
Take `O=S(O)CO`: the Potency result in assay [16], in assay [1], in assay [7], in assay [8], in [10] and in assay [11] was “inactive” each time. For the same molecule, the Potency entry in [13] is “inactive”. Moreover, the call in [2], in assay [3], in [4], in [5], in assay [6] and in [9] was inactive. The molecule was called inactive in [12].
